The values below come from PubChem BioAssay (NCATS).

Results filed as inconclusive are left out. Activity calls are given as the source filed them. Calls come from the whole dose curve; as a rule, active = well fitted curve in either direction with a large enough effect (not every such curve was filed as active); inconclusive = small, poorly fitted or top-dose-only effect, or another doubt; inactive = flat fitted curve, though single readings scatter.

This test is described as follows: AP1 Signaling Pathway (AID 357).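 Note: ME-180 reporter cells stimulated with EGF at its EC50 level.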 As to conditions: ME-180 (cervical carcinoma) AP-1-bla reporter, EGF-induced, beta-lactamase ratio, 5 h; series mostly up to 17.2 µM. An outline of the steps:
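A ratiometric CCF4 readout (405 nm excitation; 460 and 530 nm emission) quantified AP-1-driven beta-lactamase in ME-180 cells after 5 h with compound and EC50 EGF; AC50 values were derived for activators and inhibitors.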
On to `CS(=O)(=O)N1CCC2(CCCN(Cc3ccncc3)C2)CC1`, for which the outcome was inactive. Then `c1ccc(CN2CC[C@@]3(CCCNC3)C2)cc1`, with “inactive”; and `O=C(c1ccncc1)N1CCC[C@@]2(CCN(Cc3nccs3)C2)C1`, with “inactive”; and `c1cc(CN2CC3(CCNCC3)C2)ccn1`, with “inactive”. For `c1csc(CN2CC[C@@]3(CCCNC3)C2)n1`, the outcome was inactive.

Regarding `COC(=O)N1CCC2(CCCN(C)C2)CC1`, the outcome was inactive. Then `c1ccc(CN2CCC3(CCNCC3)CC2)cc1`, with “inactive”; and `Cc1noc(C)c1C(=O)N1CCC2(CCCN(CC(C)C)C2)CC1`, with “inactive”.

For the molecule `CN1CC[C@@]2(CCCN(C(=O)c3ccncc3)C2)C1`, the result was inactive. Next, `c1cnc(N2CCCC3(CCNCC3)C2)nc1`: “inactive”; `c1ccc(N2CC3(CCNCC3)C2)cc1`: “inactive”; `Clc1ccccc1-c1cncnc1NCCc1cnc[nH]1`: “inactive”. As for `CN1CC[C@@]2(CCCN(C(=O)Oc3ccccc3)C2)C1`, the outcome was inactive. Then `c1csc(CN2CCC3(CCNCC3)CC2)n1`, with “inactive”; and `O=C(Nc1ccccc1)N1CC[C@@]2(CCCN(C(=O)Oc3ccccc3)C2)C1`, with “inactive”. Next, `O=C(c1csnn1)N1CCC2(CC1)CN(Cc1ccncc1)C2`: “inactive”; `CC(C)NC(=O)N1CC[C@@]2(CCCNC2)C1`: “inactive”; `c1ccc(N2CC3(CCNCC3)C2)nc1`: “inactive”. Next, `CC(C)NC(=O)N1CCC2(CC1)CCN(C(=O)Oc1ccccc1)CC2`: “inactive”; `CC(C)NC(=O)N1CCCC2(CCN(C(=O)Oc3ccccc3)CC2)C1`: “inactive”.

On to `CN1CCCC2(CCN(C(=O)Oc3ccccc3)CC2)C1`, for which the outcome was inactive. Turning to `CC(C)CN1CCC2(CC1)CCN(S(C)(=O)=O)CC2`, the result was inactive.

Turning to `CN1CCCC2(CCN(C(=O)c3csnn3)CC2)C1`, the result was inactive. Next, `CC(C)CN1CCCC2(CCN(C(=O)c3ccncc3)CC2)C1`: “inactive”; `O=C(c1ccco1)N1CCC[C@@]2(CCN(Cc3ccncc3)C2)C1`: “inactive”. Consider `O=C(Nc1ccccc1)N1CC2(CCN(C(=O)Oc3ccccc3)CC2)C1`, for which the outcome was inactive.

For the molecule `CC(C)CN1CC[C@@]2(CCCN(C(=O)c3ccncc3)C2)C1`, the result was inactive.

Take `Cc1noc(C)c1C(=O)N1CCC[C@@]2(CCN(CC(C)C)C2)C1`: the result was inactive. Take `CC(C)CN1CC2(CCN(C(=O)Oc3ccccc3)CC2)C1`: the outcome was inactive. With `O=C(Oc1ccccc1)N1CCC2(CCCN(Cc3ccccc3)C2)CC1`, the outcome was inactive. Next, `N#Cc1cccc(NC(=O)N2CC3(CCN(C(=O)Oc4ccccc4)CC3)C2)c1`: “inactive”; `O=C(c1cnccn1)N1CCC2(CC1)CN(Cc1ccncc1)C2`: “inactive”. For `O=C(Oc1ccccc1)N1CCC2(CC1)CN(Cc1ccncc1)C2`, the outcome was inactive. Consider `CN1CCCC2(CCN(C(=O)c3ccco3)CC2)C1`, for which the outcome was inactive.

With `O=C(Nc1cccc(F)c1)N1CC2(CCNCC2)C1`, the outcome was inactive.
